Laboratory results: PubChem BioAssay
For some of these results: Potency and affinity values are given separately. Activity calls are given as the source filed them.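 How the source made its calls, unless noted: active means membrane potential signal rise above negative control mean plus 3 SD in both duplicates, also active in the earlier TRPC4 screen; inactive means the rest.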

Experiments:
[1] = system: TRPC4 beta (transient receptor potential cation channel C4), mouse; test: TRPC4 cation channel opening, retest – cell-based, Fluo4 calcium, HEK293 TRPC4beta/mu-opioid, duplicates, 10 µM, confirmation (AID 2426;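 active means fluorescence ratio normalized to control raised more than 50% in primary screen plus both repeat runs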); conditions: Fluo4 calcium fluorescence, at 10 µM; stronger effect = higher value
[2] = system: transient receptor potential cation channel C4 beta (TRPC4), mouse; test: TRPC4 cation channel opening, second retest – cell-based, second round, Fluo4, HEK293 TRPC4beta/mu-opioid, 1 µM, confirmation (AID 2461;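 active means primary screen active and over 50% activation in each of two duplicate runs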); conditions: Fluo4 calcium fluorescence, at 1 µM; stronger effect = higher value
[3] = system: TRPC4 (transient receptor potential cation channel C4 beta), mouse; test: potentiation of DAMGO EC20 TRPC4 response – cell-based, second round, Fluo-4, HEK293 TRPC4beta/mu-opioid, 1 µM, confirmation (AID 2554;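 active means primary screen hit whose fluorescence ratio, in both repeats, exceeds the weak agonist control mean by 3 SD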); conditions: DAMGO EC20, Fluo-4 calcium flux, at 1 µM; stronger effect = higher value
[4] = system: TRPC4 beta (transient receptor potential cation channel C4), mouse; test: potentiation of DAMGO EC20 TRPC4 response – cell-based, Fluo-4, HEK293 TRPC4beta/mu-opioid, confirmation (AID 2555;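 active means primary screen hit whose calcium fluorescence ratio, in both repeats, exceeds the weak agonist control mean by 3 SD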); conditions: DAMGO EC20, Fluo-4 calcium flux, at 10 µM; stronger effect = higher value
[5] = target: Short transient receptor potential channel 4 (Mus musculus) (UniProt Q9QUQ5); test: blockers of DAMGO-evoked TRPC4 calcium flux – cell-based, Fluo4, HEK293 TRPC4beta/mu-opioid, confirmation (AID 2636;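 active means calcium signal cut by more than 3 SD below the full-agonist control yet still positive, in both repeats and the earlier primary screen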); conditions: at 10 µM; stronger effect = higher value
[6] = target: Short transient receptor potential channel 4 (Mus musculus) (UniProt Q9QUQ5); test: blockers of DAMGO-evoked TRPC4 calcium flux – cell-based, second round, Fluo4, HEK293 TRPC4beta/mu-opioid, 1 µM, confirmation (AID 2637;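 active means calcium signal ratio cut to more than 3 SD under the fully stimulated control mean yet still positive, in both repeats and the primary screen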;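 on inhibition: percent of integrated ratio relative to wells lacking test compound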); conditions: at 1 µM; stronger effect = higher value
[7] = target: Short transient receptor potential channel 4 (Mus musculus) (UniProt Q9QUQ5); test: calcium entry via TRPC4 opening agents – cell-based, HEK293 TRPC4/mu-opioid, Fluo-4 calcium, dose response (AID 434937;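 active means primary screen activator hit with a dose response curve and TRPC4 channel activation at any tested dose; inactive means no activation, no dose response, or not a primary hit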); conditions: HEK293 TRPC4 cells, Fluo-4 calcium fluorescence ratio; series mostly up to 20 µM
[8] = target: Short transient receptor potential channel 4 (Mus musculus) (UniProt Q9QUQ5); test: potentiation of DAMGO-evoked TRPC4 calcium signal – cell-based, HEK293 TRPC4/mu-opioid, Fluo-4 calcium, EC20 DAMGO, dose response (AID 434941;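 active means earlier screen potentiator hit that boosts the TRPC4 ion channel at some dose, with a dose response; inactive means no potentiation, no dose response, or not a prior hit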;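 further: calcium entry triggered by an EC20 dose of DAMGO at the co-expressed mu-opioid receptor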); conditions: HEK293 TRPC4/mu-opioid cells, Fluo-4 calcium fluorescence; series mostly up to 20 µM
[9] = target: Short transient receptor potential channel 6 (Mus musculus) (UniProt Q61143); test: TRPC6 blockade by TRPC4 inhibitor hits – cell-based, HEK293, membrane potential dye, duplicate, selectivity assay for TRPC4 inhibitor project, confirmation (AID 434948;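 active means active in primary screen and both duplicates, each dropping signal beyond three positive-control SD with fluorescence still positive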); conditions: HEK293 TRPC6, membrane potential dye fluorescence, at 10 µM, stimulated with maximal-effect acetylcholine; stronger effect = higher value
[10] = target: Short transient receptor potential channel 6 (Mus musculus) (UniProt Q61143); test: TRPC6 opening by TRPC4 activator hits – cell-based, HEK293, membrane potential dye, duplicate, selectivity assay for TRPC4 activator project, confirmation (AID 434950); conditions: HEK293 TRPC6, membrane potential fluorescence, at 10 µM; activation: stronger effect = higher value; outcome: activation
[11] = target: Short transient receptor potential channel 6 (Mus musculus) (UniProt Q61143); test: positive modulators of mouse TRPC6 channel – HEK293 cells, membrane potential dye, duplicate, selectivity assay for TRPC4 potentiator project, confirmation (AID 434952;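 active means compound raising the membrane signal above positive-control mean plus 3 SD in both repeats, and a primary screen hit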); conditions: HEK293 TRPC6, membrane potential dye fluorescence, at 10 µM, maximal acetylcholine added after compound; stronger effect = higher value
[12] = target: Short transient receptor potential channel 4 (Mus musculus) (UniProt Q9QUQ5); test: calcium flux activators in TRPC4/5HT1a cells, counter-screen for TRPC4 activator project, cell-based, second counter screen, HEK293 TRPC4/5HT1a, Fluo-4 (AID 434977;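 active means calcium signal rise above buffer-control mean plus 5 SD in both duplicates, and also a hit in the primary screen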); conditions: Fluo-4 calcium flux, at 10 µM; stronger effect = higher value
[13] = serotonin-gated TRPC4 signal block – cell-based, second counter screen, HEK293 TRPC4/5HT1a, Fluo-4, counter-screen for TRPC4 inhibitor project, confirmation (AID 434978;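 active means primary screen active whose calcium signal fell more than 3 SD beyond the full-serotonin control mean in both duplicate plates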;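 on outcome: serotonin given first at submaximal then at maximal dose after compound preincubation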); conditions: Fluo-4 calcium flux, at 10 µM, serotonin added to trigger calcium flux; stronger effect = higher value
[14] = system: TRPC4 (mouse), co-expressed with 5HT1a in HEK293; test: enhancement of serotonin-evoked TRPC4 response – cell-based, second counter screen, HEK293 TRPC4/5HT1a, Fluo-4, counter-screen for TRPC4 potentiator project, confirmation (AID 434979;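 active means signal rise over 3 SD above mean of control wells given weak agonist, in both repeats and first screen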); conditions: Fluo-4 calcium flux, at 10 µM, serotonin added at its EC20 dose; stronger effect = higher value
[15] = nonspecific calcium rise without TRPC4 – cell-based, HEK293 mu-opioid receptor line, counter-screen for TRPC4 activator project, confirmation (AID 449723;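 active means hit in primary screen, with calcium signal over 5 SD above buffer well mean in both duplicates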;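 further: counter screen cells carry the mu-opioid receptor alone and lack TRPC4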); conditions: HEK293 mu-opioid cells, Fluo-4 calcium fluorescence, at 10 µM; stronger effect = higher value
[16] = nonspecific potentiation of DAMGO calcium response – cell-based, HEK293 mu-opioid receptor line, counter-screen for TRPC4 allosteric potentiator project, confirmation (AID 449724;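 active means calcium signal rise more than 3 SD above the low-dose agonist control mean, in both duplicate plates and the primary screen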); conditions: HEK293 mu-opioid receptor cells, Fluo-4 calcium flux, at 10 µM, compound added before EC20 DAMGO stimulus; stronger effect = higher value

Measured: inhibition

Sequence of Short transient receptor potential channel 6 (Mus musculus) (Q61143 whole entry, looked up): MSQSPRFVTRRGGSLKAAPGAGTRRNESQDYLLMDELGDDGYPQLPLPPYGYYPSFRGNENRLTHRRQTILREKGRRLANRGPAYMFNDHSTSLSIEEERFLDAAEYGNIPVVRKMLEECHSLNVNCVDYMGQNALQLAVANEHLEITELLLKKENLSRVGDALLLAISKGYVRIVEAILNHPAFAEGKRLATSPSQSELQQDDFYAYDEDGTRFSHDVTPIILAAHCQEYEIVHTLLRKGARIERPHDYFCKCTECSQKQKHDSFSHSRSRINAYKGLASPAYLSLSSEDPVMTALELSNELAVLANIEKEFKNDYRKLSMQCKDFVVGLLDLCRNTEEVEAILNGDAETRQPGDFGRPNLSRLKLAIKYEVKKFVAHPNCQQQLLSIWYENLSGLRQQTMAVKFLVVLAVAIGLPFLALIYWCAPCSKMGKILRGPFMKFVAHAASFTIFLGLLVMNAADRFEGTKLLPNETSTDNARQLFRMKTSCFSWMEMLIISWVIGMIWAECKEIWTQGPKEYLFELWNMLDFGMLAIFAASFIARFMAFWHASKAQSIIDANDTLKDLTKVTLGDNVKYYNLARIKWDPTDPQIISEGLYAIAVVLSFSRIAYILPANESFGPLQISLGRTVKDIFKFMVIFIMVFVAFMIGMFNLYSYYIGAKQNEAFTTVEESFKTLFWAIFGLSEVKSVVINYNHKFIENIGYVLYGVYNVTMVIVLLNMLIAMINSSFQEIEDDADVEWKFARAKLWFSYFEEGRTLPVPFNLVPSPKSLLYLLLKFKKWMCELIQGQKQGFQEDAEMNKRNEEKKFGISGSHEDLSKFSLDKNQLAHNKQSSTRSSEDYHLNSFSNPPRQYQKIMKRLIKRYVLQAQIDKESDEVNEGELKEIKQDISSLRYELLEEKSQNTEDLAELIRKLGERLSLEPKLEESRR
Sequence of Short transient receptor potential channel 4 (Mus musculus) (Q9QUQ5 whole entry, looked up): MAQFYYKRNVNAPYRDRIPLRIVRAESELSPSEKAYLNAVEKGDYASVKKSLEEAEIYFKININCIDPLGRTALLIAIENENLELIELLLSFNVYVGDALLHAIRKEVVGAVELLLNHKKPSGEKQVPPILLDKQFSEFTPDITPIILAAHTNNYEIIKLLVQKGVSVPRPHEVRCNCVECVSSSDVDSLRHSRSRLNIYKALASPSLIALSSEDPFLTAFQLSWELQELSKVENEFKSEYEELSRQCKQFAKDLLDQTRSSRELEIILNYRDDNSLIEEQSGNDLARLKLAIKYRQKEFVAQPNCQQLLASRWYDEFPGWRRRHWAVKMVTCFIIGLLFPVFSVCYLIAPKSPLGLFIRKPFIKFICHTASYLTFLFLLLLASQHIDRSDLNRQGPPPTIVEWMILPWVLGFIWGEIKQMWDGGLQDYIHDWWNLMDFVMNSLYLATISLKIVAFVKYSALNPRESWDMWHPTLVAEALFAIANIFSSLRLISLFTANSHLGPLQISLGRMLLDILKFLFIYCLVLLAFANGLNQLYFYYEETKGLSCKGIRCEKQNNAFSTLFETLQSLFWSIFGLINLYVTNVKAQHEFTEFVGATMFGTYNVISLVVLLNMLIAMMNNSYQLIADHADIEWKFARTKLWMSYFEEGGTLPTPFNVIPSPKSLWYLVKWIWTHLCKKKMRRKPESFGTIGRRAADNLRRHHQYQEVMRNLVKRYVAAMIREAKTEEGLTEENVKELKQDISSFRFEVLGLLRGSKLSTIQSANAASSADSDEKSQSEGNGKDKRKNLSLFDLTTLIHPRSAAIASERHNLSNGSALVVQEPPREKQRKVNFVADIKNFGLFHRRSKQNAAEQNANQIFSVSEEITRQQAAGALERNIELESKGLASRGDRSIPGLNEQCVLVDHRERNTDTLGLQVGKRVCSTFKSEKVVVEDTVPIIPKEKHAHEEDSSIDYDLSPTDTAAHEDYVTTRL

Cn1c(-c2ccccc2)cnc1NCc1ccccc1
active: [5] 86% | [6] 44% | [13] 38.6%
inactive: all other assays above

COc1ccc(-n2c3c(cc(C(=O)NCc4ccco4)c2=O)C(=O)CC(C)(C)C3)cc1
active: [5] 53%
inactive: all other assays above

CCOC(=O)C1(Cc2ccccc2C)CCCN(Cc2ccc(NC(C)=O)cc2)C1 (stereo unspecified)
active: [5] 83%
inactive: all other assays above

Cn1c(NCc2ccccc2O)nc2ccccc21
active: [5] 62%
inactive: all other assays above

Cc1c(CCOC(=O)CC23CC4CC(CC(C4)C2)C3)sc[n+]1Cc1ccccc1
active: [5] 96% | [9] 44.5% | [13] 19.6%
inactive: all other assays above

Cc1ccc(Sc2ccc(CO)cc2[N+](=O)[O-])cc1
active: [5] 98% | [13] 7.78%
inactive: all other assays above

COc1ccc(CN(C(=O)c2snc(C(N)=O)c2N)C(CC(C)C)C(=O)NC2CCCCC2)cc1 (stereo unspecified)
active: [5] 82% | [13] 30.8%
inactive: all other assays above

CCCCNCC1C(Oc2ccc(Cl)cc2)C(=O)N1c1ccccc1C (stereo unspecified)
inactive: all assays above

Cc1cc(C)c2[nH]c(=O)c(CN(Cc3cccnc3)C(=S)NCCCN(C)C)cc2c1
active: [5] 89% | [6] 60% | [13] 20.5%
inactive: all other assays above

COc1cccc(CNC(=O)CCC2CCCN(Cc3cc(Cl)ccc3O)C2)c1 (stereo unspecified)
active: [5] 93% | [13] 29%
inactive: all other assays above

COC(=O)c1ccc(CSc2nc3ccccc3c(=O)n2CC(C)C)o1
active: [5] 82% | [6] 41% | [13] 39.8%
inactive: all other assays above

OCC1(CCc2ccccc2)CCN(Cc2ccc3nsnc3c2)CC1
active: [5] 83%
inactive: all other assays above

CC1CCCCN1CCCNC(=O)c1nn(C)c2c1CSc1ccccc1-2 (stereo unspecified)
active: [5] 94%
inactive: all other assays above

COc1ccc(C)cc1N(C(=O)c1snc(C(N)=O)c1N)C(C(=O)NC1CCCCC1)c1ccc(C)o1 (stereo unspecified)
active: [5] 92% | [6] 72% | [13] 19.6%
inactive: all other assays above

CSCCNC(=O)c1ccc(OC2CCN(CCc3ccccc3)CC2)cc1
active: [6] 65%
inactive: all other assays above

O=c1c2ccccc2nc(SCc2ccccc2)n1CC1CCCO1 (stereo unspecified)
active: [5] 54% | [13] 18.9%
inactive: all other assays above

CC(COc1ccccc1)N1CCC(CO)(Cc2ccccc2)CC1 (stereo unspecified)
active: [5] 96% | [13] 22.9%
inactive: all other assays above

Cc1cc(Nc2cccc(O)c2)c2ccccc2n1
active: [5] 86% | [9] 55%
inactive: all other assays above

CCCCCCCNC(=O)COc1ccc2c(c1)C(=O)CC(C)(C)O2
active: [5] 81% | [6] 46% | [13] 24.7%
inactive: all other assays above

COCCCNc1cc(C)nc2ccccc12
active: [5] 94% | [9] 50.5%
inactive: all other assays above

Cc1cccc(-n2nc(C)c3c(C(=O)O)cc(-c4cccs4)nc32)c1
active: [5] 89% | [13] 28.2%
inactive: all other assays above

Fc1ccccc1COc1ccc(Br)cc1CNCC1CCCO1 (stereo unspecified)
active: [5] 91% | [6] 42% | [9] 39.5% | [13] 16.8%
inactive: all other assays above

Cc1nn(C)c(C)c1Sc1ccc(Br)cc1
active: [5] 82% | [13] 24.8%
inactive: all other assays above

COc1ccc(C2=NN(C(=O)c3ccccc3)C(c3ccc(OC)c(OC)c3)C2)c(O)c1 (stereo unspecified)
active: [5] 66%
inactive: all other assays above

Cc1ccc(CSc2nc(-c3ccccc3)c(C#N)c(=O)[nH]2)cc1
active: [6] 49% | [13] 12%
inactive: all other assays above

CCN(C(=O)c1c(-c2ccccc2Cl)noc1C)C1CCCCC1
active: [5] 71% | [13] 38.5%
inactive: all other assays above

O=C(Nc1ccc(F)cc1)N1CCN2C(=O)c3ccccc3C12c1ccccc1 (stereo unspecified)
active: [5] 68%
inactive: all other assays above

Cc1ccn2c(-c3csc(NCc4ccco4)n3)c(C)nc2c1
active: [5] 96% | [13] 22.8%
inactive: all other assays above

C=C(C)Cn1c(SCC)nc2ccccc2c1=O
active: [5] 96% | [13] 21.3%
inactive: all other assays above

O=C(O)c1ccc(CSc2nc(-c3ccc(Cl)cc3)cc(C(F)(F)F)n2)cc1
active: [5] 77% | [13] 19.2%
inactive: all other assays above

Cc1ccc(OCCn2c(C)nc3ccccc32)cc1
active: [5] 94% | [6] 61% | [13] 13%
inactive: all other assays above
